Bioassay records as filed in PubChem.
Rows were chosen to be rich in hits. Some 21% of all compounds tested hit in one or more screens of this group.
Shiga toxin inh – inhibitors of Shiga toxin in Vero cells. Vero cells, Shiga toxin protein synthesis inhibition reporter. inhibition, % at 38.7 µM. actives 9.2% (n = 290,000). AID 2315; in the data active = inhibition mostly above about 28%, no sharp cut-off; inactive = mostly below about 43%
CHX counter – counter-screen for Shiga toxin inhibitors: cycloheximide protein synthesis inhibition; cell reporter, cycloheximide protein synthesis inhibition counterscreen; max response, %; actives 12% (n = 300,000); in the data active = max response mostly above about 13%, no sharp cut-off; inactive = mostly below about 14%; note: read at 38.3 µM for the half of the compounds with a filed dose
NS1 inh – inhibitors of influenza NS1 protein function; Potency, µM (titrated, usually from 46.1 µM); actives 0.4% (n = 270,000); calls by dose curve; note: actives are rising curves; nearly all actives have a fitted effect of over 50% in size
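Read-out: OD600 growth recovery of NS1-expressing budding yeast. Cells grown overnight at 30C in -URA glucose medium, washed, resuspended and diluted 1:100 in 2% galactose assay medium, pH 6.0. Same strain lacking NS1 served as positive control.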
SARS PLP yeast – blocks SARS-CoV papain-like protease in a yeast assay; S. cerevisiae expressing SARS-CoV PLpro, growth rescue; Potency, µM (doses to about 32.9 µM), most hits filed as activators; actives 0.19% (n = 330,000); AID 485353; calls by dose curve; note: nearly all actives have a fitted effect of over 55% in size
Pf growth 96h – inhibits malaria parasite growth, 96 h; P. falciparum luciferase reporter growth, 96 h; Potency, µM (titrated, usually from 28.7 µM), most hits filed as inhibitors; actives 6.9% (n = 320,000)
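Delayed-death screen, second-generation endpoint: infected erythrocytes, 2% hematocrit, 0.05% parasitemia final; 96 hours at 37 C, 5% CO2; luciferase detection reagent; luminescence decrease equals reduced growth.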
Pf growth 48h – P. falciparum growth inhibition at 48 hours (one generation); P. falciparum luciferase growth in erythrocytes, 48 h; Potency, µM (titrated, usually from 28.7 µM), actives largely listed as inhibitors; actives 5.9% (n = 310,000); AID 504832
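Luminescence readout; reporter = integrated firefly luciferase in P. falciparum. RBC culture at 2% hematocrit, 0.1% parasitemia final, 37 C/5% CO2; decreased signal taken as growth inhibition.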
A number is an active result; i = inactive; ? = inconclusive; nt = not tested or not shown; [ ] = another dose, or the depositor's remark. Unless noted, calls come from the whole dose curve; as a rule, active = well fitted inhibition curve with a large enough effect; inconclusive = small, poorly fitted or top-dose-only effect, or another doubt; inactive = no such curve, though single readings can be large or run the other way.

SMILES	Shiga toxin inh	CHX counter	NS1 inh	SARS PLP yeast	Pf growth 96h	Pf growth 48h
C/C(=N\NC(=O)c1cccs1)c1ccncc1	107	36	i	i	i	i[0.00184 µM]
CCCCn1c(N)c(N(CCOC)C(=O)c2ccco2)c(=O)[nH]c1=O	nt	nt	nt	i	i	?
O=S(=O)(c1ccccc1)c1nc(-c2cccs2)oc1NCC1CCCO1 (configuration not stated)	i	i	i	i	i[5.75 µM]	i
O=C(/C=C/c1cccs1)N1CCC2(CC1)Oc1ccc(F)cc1C(=O)C21CC(c2ccc(Cl)cc2)=NO1 (configuration not stated)	i	i	i	i	1.9µM	9.3µM
CCc1ccc(C(=O)CSc2ncn[nH]2)cc1	76	30	i	i	?	i
O=C(Nc1ccc(N2CCN(C(=O)c3ccco3)CC2)c(Cl)c1)c1cc2ccccc2o1	i	22.9	i	i	i	2.94µM
CCOc1ccccc1/C=C/C(=O)N1CCN(C(=O)c2ccco2)CC1	nt	nt	nt	i	nt	nt
CC(NC(=O)COC(=O)C1(C)CC1(Cl)Cl)c1ccccc1 (configuration not stated)	nt	nt	nt	i	i	i
O=C(N/N=C/c1ccncc1)c1cc(Br)ccc1OCc1ccccc1	i	i	i	i	2.9µM	?
Cc1cc(C)cc(OCC(=O)NC2=NCCS2)c1	i	i	i	i	nt	i
CCN(CC)C(=O)Cn1cc(SCC(=O)NC)c2ccccc21	i	i	nt	i	12µM	i
CC1=CC(=C2C=CC(=O)C=C2)C=C(C)N1C	i	i	i	i	1.9µM	7.4µM
CNC(=S)N(CCc1c(C)[nH]c2ccc(OC)cc12)Cc1cc(OC)c(OC)c(OC)c1	i	i	i	i	15µM	10µM
CCCOc1ccc(CSc2ncn[nH]2)cc1	68	30	i	i	?	i
COc1cc(CSc2ncn[nH]2)c(OC)cc1CSc1ncn[nH]1	i	i	i	i	13µM	?
N/C(=N\OC(=O)Cc1ccc(Cl)cc1)c1ccccn1	i	20	i	i	i	nt
CCOC(=O)c1sc(NC(=O)CS(=O)(=O)c2ccc(C)cc2)nc1C	i	i	i	i	i	i
CC(N=Cc1c(O)n(C2CC2)c(=S)[nH]c1=O)c1ccccc1 (configuration not stated)	i	i	i	i	i	i
C/C(=N/NC(=O)c1cnccn1)c1cccs1	93	40	i	i	i	i
CCOC(=O)c1sc2nc(SCC(=O)N(CC)CC)n(CCCN3CCCC3=O)c(=O)c2c1C	i	i	nt	i	i	2.1µM
Cc1ccc(S(=O)(=O)Nc2cc(C(=O)Nc3cc(C)cc(C)c3)ccc2Cl)cc1	i	i	i	nt	i	i
Cc1ccc(NC(=O)C(=O)NC2CCCCC2)cc1	i	12	i	i	i	nt
CN1CCc2c(c3ccccc3n2Cc2ccccc2)C1	i	i	i	i	?	i
N#Cc1ccc(CSc2nnc(-c3cccnc3)o2)cc1	i	i	i	i	i	i
COc1ccc(OCCC(=O)Nc2nccs2)cc1	i	i	i	i	i	i
SMILES	Shiga toxin inh	CHX counter	NS1 inh	SARS PLP yeast	Pf growth 96h	Pf growth 48h
COC(=O)C(Cc1ccc(O)cc1)NC(=O)CCc1nc2ccccc2s1 (configuration not stated)	i	i	i	i	?	i
CCc1cccc(NC(=O)CCNS(=O)(=O)c2ccc3c(c2)oc(=O)n3C)c1	i	i	i	i	?	i
CCOC(=O)Cn1c(=O)oc2cc(S(=O)(=O)NCc3cccs3)ccc21	i	i	i	i	13.1µM	nt
O=C(Nc1ccsc1C(=O)NC1CCCCC1)c1ccccc1	i	i	i	i	?	7.4µM
COc1ccc(C(CC(=O)Nc2ccccc2OC)n2cccc2)cc1 (configuration not stated)	i	i	i	i	?	i
COc1ccc(Cn2nnc(C(=O)Nc3ccc4c(c3)OCCO4)c2N)cc1Br	i	17	i	i	12µM	i
CC(C)(C)c1ncc(S(=O)(=O)c2ccc(C(F)(F)F)cn2)c(N)n1	i	i	i	i	i	?
C=CCN1C(=O)NC(c2ccccc2)(C(F)(F)F)S/C1=C(\C#N)c1nnc(N2CCOCC2)n1-c1ccccc1 (configuration not stated)	i	i	i	i	i	i
CCCCn1c(N)c(N(CCOC)C(=O)c2cc(-c3ccccc3Cl)nc3ccccc23)c(=O)[nH]c1=O	nt	nt	nt	i	?	?
CCCN(CCC)C(=O)Cn1ccc(=N)c2ccccc21	i	i	i	i	nt	1.7µM
COc1ccc(Cc2nc3ccc(C(=O)N4CCCC4)cc3o2)cc1OC	36.5	i	i	i	i	?
CC(=O)c1cccc(NS(=O)(=O)c2ccc(N/C=C\C(=O)c3ccc(C)cc3)cc2)c1	i	i	i	i	?	?
O=C(/C=C/c1ccc(Cl)cc1)NC(=S)Nc1ccc(N2CCOCC2)c(Cl)c1	i	i	i	i	10µM	i
Cc1cccc(C)c1NC(=O)c1c[nH]c2ccccc12	74	16	i	i	i	i
CCC(=O)Nc1nnc(SCC(=O)NC2CCCC2)s1	i	i	i	i	i	i
Cc1c(CCC(=O)NCCCn2ccnc2)c(=O)oc2cc3oc4c(c3cc12)CCCC4	i	i	i	i	?	10µM
CCC1CCCCN1C(=O)c1ccc2c(c1)C(=O)N(c1ccc(C)cc1)C2=O (configuration not stated)	i	i	i	i	i	i
COC(=O)c1ccc(CNC(=O)COC(=O)c2ccc(N(C)C)cc2)cc1	i	i	i	i	i	i
COC(=O)C1=C(C)N(c2cccc(OC)c2)C(=O)/C1=C\c1ccco1	i	17	i	i	?	?
Cc1ccc(N2C(=O)CN(Cc3sccc3C)C2=S)cc1C	i	i	i	i	i	12µM
CN(C)c1ccc(C(=O)OCc2ccc(Br)cc2)cc1	67.1	i	i	i	i	nt
Cc1ccc2oc(=O)n(CCOc3ccccc3C)c2c1	i	i	i	i	i	2.6µM
Cc1noc(C)c1-c1ccc2ncnc(NCc3cccn3C)c2c1	i	i	nt	nt	nt	nt
O=C(CSC1=NS(=O)(=O)c2ccccc2N1)Nc1cccc(F)c1	nt	nt	nt	i	i	i
COc1ccc(C(CC(=O)Nc2nccs2)C(C)C)cc1 (configuration not stated)	i	i	i	i	13µM	?
SMILES	Shiga toxin inh	CHX counter	NS1 inh	SARS PLP yeast	Pf growth 96h	Pf growth 48h
Cc1cc(Cl)c(OCCOCCN2CCC(C)CC2)c(Br)c1	i	i	i	i	12µM	?
Cc1cc(NC(=O)CSc2ccccn2)cc(NC(=O)CSc2ccccn2)c1	i	i	i	i	i	i
COc1ccccc1OCCn1c(=O)oc2ccc(C)cc21	i	i	i	i	i	?
COc1cccc(NC(=O)Cn2nnc(C(=O)Nc3ccccc3)c2N)c1	i	i	i	i	?	?
c1cn2c(Nc3ccc4c(c3)OCCO4)c(-c3ccc(N4CCOCC4)cc3)nc2cn1	53	24	i	i	?	?
CCC(=O)N1CCC2(CC1)Oc1ccc(F)cc1C(=O)C21CC(c2cccnc2)=NO1 (configuration not stated)	i	i	i	i	i	i
